In the library only some 11% were active in any assay of this set; here they are far more common.
HP1b chromo inh: HP1-beta chromodomain-methylated histone interaction inhibition; AlphaScreen HP1-beta / biotin-H3K9me3 peptide binding; Potency, µM (titrated, usually from 114 µM), inactives show at the highest dose activity change, negative = inhibition, actives largely listed as inhibitors; actives 0.56% (n = 390,000); AID 540317; further: potency means the concentration at half of the fitted maximal effect; nearly all actives have a fitted effect of over 70% in size
Target sequence (P83916 whole entry, looked up): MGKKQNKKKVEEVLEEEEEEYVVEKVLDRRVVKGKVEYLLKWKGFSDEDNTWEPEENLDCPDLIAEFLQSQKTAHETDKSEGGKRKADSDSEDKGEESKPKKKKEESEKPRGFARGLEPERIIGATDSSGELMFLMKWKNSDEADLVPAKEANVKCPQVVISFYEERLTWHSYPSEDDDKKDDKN
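HP1-beta protein (50 nM final) preincubated 30 min at room temperature with biotinylated H3(1-18)K9me3 peptide (50 nM) in PBS pH 7.4, 0.01% Tween-20, then compound added for 30 min. AlphaScreen streptavidin donor/nickel chelate acceptor beads (10 ug/mL final), 30 min dark, luminescence read.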
BAZ2B block: BAZ2B (human) inhibition. Q9UIF8. AlphaScreen BAZ2B-H3K14Ac peptide displacement. Potency, µM (highest dose often 114 µM), without a hit: at the top dose activity change, negative = inhibition, usual class: inhibitors. actives 4.4% (n = 360,000). AID 504333; further: potency means the concentration at half of the fitted maximal effect; on the % scale 0 is the no-effect control and ±100 the full control effect; nearly all actives have a fitted effect of over 60% in size
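AlphaScreen luminescence quantifies BAZ2B engagement of H3K14Ac peptide; the protein and biotinylated peptide are both at 50 nM final, buffer PBS pH 7.4 with 0.01% Tween-20, all steps at room temperature.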
PI5P4K alpha inh: PI5P4K alpha (human) kinase inhibition | PI5P4Kalpha enzyme, ADP-Glo luminescence, 60 min; stronger effect = lower value | max response, % | actives 1.2% (n = 330,000) | AID 652105; active means max response of -50% or lower; inconclusive means between -30% and -50%; inactive means -30% or higher; further: value at the top dose of about 77 µM; on the % scale 0 is the no-effect control and ±100 the full control effect
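ADP-Glo luminescence end-point read after a 60 min room-temperature kinase reaction of PI5P4Kalpha plus substrate, initiated with ATP at 5 microM final. Buffer: 0.038 M HEPES pH 7.4, EGTA, 0.1% CHAPS, 5% DMSO.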
L3MBTL1 inh: inhibitors of human L3MBTL1; Q9Y468; AlphaScreen L3MBTL1–H3K9me1 peptide binding; Potency, µM (top dose mostly 57.1 µM), for the others: at the top dose activity, negative = inhibition, usual class: inhibitors; actives 0.66% (n = 230,000); further: potency means the concentration at half of the fitted maximal effect; on the % scale 0 is the no-effect control and ±100 the full control effect; nearly all actives have a fitted effect of over 60% in size
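L3MBTL1 50 nM + b-AHA-H3(1-15)K9me1 75 nM, 30 min RT; compound added, 30 min RT; streptavidin donor/Ni-chelate acceptor beads 10 ug/mL each final, 30 min RT dark; AlphaScreen read.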
G9a inh: inhibitors of human histone lysine methyltransferase G9a; actives 8.8% (n = 350,000); G9a H3K9 monomethylation, AlphaScreen, 2 h; Potency, µM (series often up to 102 µM), for the others: at the highest dose activity, negative = inhibition, actives largely listed as inhibitors; Q96KQ7; further: potency means the concentration at half of the fitted maximal effect; on the % scale 0 is the no-effect control and ±100 the full control effect; nearly all actives have a fitted effect of over 75% in size
Target sequence (Q96KQ7 913-1193 limits assumed): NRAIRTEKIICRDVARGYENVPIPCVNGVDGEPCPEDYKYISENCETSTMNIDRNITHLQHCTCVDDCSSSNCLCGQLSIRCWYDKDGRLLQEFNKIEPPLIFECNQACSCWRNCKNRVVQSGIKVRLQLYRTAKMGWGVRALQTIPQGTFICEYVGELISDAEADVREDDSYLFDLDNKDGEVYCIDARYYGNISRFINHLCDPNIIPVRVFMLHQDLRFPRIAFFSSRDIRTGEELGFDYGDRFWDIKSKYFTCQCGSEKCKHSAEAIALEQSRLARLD
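Signal arises when biotinylated H3K9 peptide, once monomethylated, bridges streptavidin donor and antibody-captured acceptor beads. Enzyme at 20 nM was preincubated 15 min with test compounds; peptide 500 nM and SAM 20 uM then reacted for 2 h.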
JMJD2A Tudor inh: inhibitors of human JMJD2A Tudor domain. O75164. AlphaScreen JMJD2A-Tudor / H3K4me3 peptide binding. Potency, µM (top dose mostly 114 µM), without a hit: top-dose activity change, negative = inhibition, actives largely listed as inhibitors. actives 4.4% (n = 390,000). AID 504339; further: potency means the concentration at half of the fitted maximal effect; on the % scale 0 is the no-effect control and ±100 the full control effect; nearly all actives have a fitted effect of over 50% in size
* marks the source's active call; other numbers are inactive results; ? = inconclusive; / = no result given; [ ] = remark or other dose. Unless noted, the call rests on the fitted dose curve; in most records, active means well fitted inhibition curve with a large enough effect; inconclusive means small, poorly fitted or top-dose-only effect; inactive means no such curve, though single readings can be large or run the other way.

SMILES	HP1b chromo inh	BAZ2B block	PI5P4K alpha inh	L3MBTL1 inh	G9a inh	JMJD2A Tudor inh
COc1cc(NC(=O)CCc2c(C)nn(-c3ccc4nnc(C)n4n3)c2C)cc(OC)c1OC	16%[57 µM]	2%	/	/	24%[59 µM]	-5%
O=C(NCc1ccccn1)C1Nc2ccc(C(F)(F)F)cc2C2C=CCC12 (configuration not stated)	11%	/	?	/	/	?
Cc1ccc(C)c(N2CCN(c3nc4ccccc4n4nnnc34)CC2)c1	70%	0%	/	/	83%[59 µM]	32%
C#CCOCCOCCOCCNc1nc(N2CCN(C(=O)[C@H](CCCCN)n3cc(CCCC)nn3)CC2)nc(N2CCN(C(=O)[C@H](CCCCN)n3cc(CCCC)nn3)CC2)n1	-7%	?	20	2%	40µM*	?
Cc1ccccc1N=Cc1cc2c(cc1[N+](=O)[O-])OCO2	-28%	?	-7	-9%	45µM*	?
COc1ccc(CNC(=O)c2ccc(-c3nc(CSc4ccc(C)cc4)c(C)o3)cc2)cc1OC	39%	-4%	/	/	?	-8%
Cc1c(Cc2ccccc2)sc(NC(=O)C(C)(C)C)c1C(N)=O	?	?	-3	-5%[11.4 µM]	14µM*	-35%
O=C1C(NS(=O)(=O)c2ccc(Cl)cc2)=C(N2CCCCC2)C(=O)c2ccccc21	?	5.6µM*	-4	25µM*	10µM*	11µM*
CCOC(=O)CSc1nc2cc(C(=O)N3CCC(C(N)=O)CC3)ccc2c(=O)n1-c1ccccc1	22%	-7%	/	-6%	-32%[12.7 µM]	-11%
CC1CCC(N2CCN(S(=O)(=O)Cc3ccccc3)CC2)CC1 (configuration not stated)	71µM*	50µM*	-1	/	25µM*	22µM*
Cc1cc(C)c(/C=C/c2onc(C)c2S(=O)(=O)N2CCC(C(=O)N3CCN(c4ccc(Cl)cc4)CC3)CC2)c(C)c1	18%[57 µM]	-14%	/	/	8%[59 µM]	-8%
Cc1cc2ccccn2c1C(=O)Nc1ccccc1	42%	-23%	-4	0%	-22%	-1%
Cc1ccc(/C=N/Nc2nnc(Cl)c3ccccc23)cc1	22%	?	22	-17%	45µM*	-28%
Cc1nnc(N/N=C/c2cc(C)n(-c3ccc(F)cc3)c2C)n1N	2%	50µM*	-3	-15%	?	-30%
C/C(=N\NC(=O)c1cc(C2CC2)nc2ccccc12)c1ccc(C)s1	36%	-10%	2	/	40µM*	-3%
O=C(COc1ccc(Cl)cc1)Nc1ccc2nc(SCC(=O)N3CCOCC3)sc2c1	15%	-12%	/	/	-9%[59 µM]	-22%
CC(C)(C)OC(=O)N1CCC(NC(=O)c2nc[nH]c2C(=O)N2CCN(C(=O)OC(C)(C)C)CC2)CC1	16%	0%	-11	3%	-5%[2.33 µM]	-29%
COc1cccc(/C=C2\C(=O)N(c3cccc(C)c3)C(=O)c3ccccc32)c1	-14%	?	0	-9%	18µM*	-31%
O=C(O)C(c1ccccc1)N1C(=O)/C(=C\c2ccc(-c3ccccc3Cl)o2)SC1=S (configuration not stated)	?	18µM*	?	/	40µM*	20µM*
C#CCOCCOCCOCCNc1nc(N2CCN(C(=O)CCCCCCCCCCNC(=O)[C@H](CO)n3cc(CCCSC)nn3)CC2)nc(N2CCN(C(=O)CCCCCCCCCCNC(=O)[C@H](CCCN=C(N)N)n3cc(C[C@@H](C)CC)nn3)CC2)n1	-31%	?	-79*	3%	9%[2.33 µM]	79µM*
C=CCSc1n[nH]c(-c2ccc(OCCC)cc2)n1	58%	8%	/	8%	5%[12.7 µM]	-2%
CCc1ccc(NC(=O)Cn2cnc3sc(C)c(S(=O)(=O)N4CCN(c5ccccc5OC)CC4)c3c2=O)cc1	36%	0%	/	/	11%[59 µM]	-9%
[O-][n+]1c2c(nn1-c1ccccc1)/C(=N/O)CCC2	43%	-9%	1	5%	-8%	-8%
O=c1ccc(-c2ccc(S(=O)(=O)Nc3cccc([N+](=O)[O-])c3)s2)n[nH]1	41%	-31%	1	/	71µM*	-11%
Cc1ccc(/C=N/NC(=O)Cn2cnc3ccccc32)o1	24%	-26%	1	-3%	/	-9%
CCc1cc(-c2[nH]ncc2-c2ccc([N+](=O)[O-])cc2)c(O)cc1OC	?	40µM*	0	/	50µM*	50µM*
O=C(NCc1ccc(Cl)cc1)c1cnc2sc(N3CCCC3)nn2c1=O	25%	-1%	/	/	-2%[59 µM]	79µM*

Source: PubChem (National Center for Advancing Translational Sciences (NCATS))
